The results in this text go back to PubChem BioAssay (NCATS).

Results filed as inconclusive are left out. A number with no mark means an inactive call. The source made the active and inactive calls. The call rests on the fitted dose curve; in most records, active means well fitted cell-killing curve with a large enough effect; inconclusive means small, poorly fitted or top-dose-only effect, or effect the other way; inactive means no such curve, though single readings can be large or run the other way.

The nature of test [1]: Viability qHTS for spleen associated tyrosine kinase inhibitor (SYKi) naive MV4-11 cells (AID 1963823). Further: nearly all actives have a fitted effect of over 40% in size. The method in brief:
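Luminescence from CellTiter-Glo, developed 10 min at room temperature, gave viability of MV4-11 cells never exposed to SYK inhibitor. Cells (500/well) had been incubated with compounds for 72 hr under standard culture conditions.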

A short description of test [2]: Viability qHTS for spleen associated tyrosine kinase inhibitor (SYKi) drug resistant MV4-11 cells (AID 1963824). Further: nearly all actives have a fitted effect of over 35% in size. The essentials:
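CellTiter-Glo luminescence, read 10 min after reagent addition, reports viability after a 72 hr compound exposure. Cells are an MV4-11 line made resistant to SYK inhibition, seeded at 500 per well onto compound-containing plates.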
Potency means the concentration at half of the fitted maximal effect.

For the compound `C=C1C(O)C(O)C2(CC3C(C)=CCC4C(C)(C(=O)O)CCCC34C)OC2C1O` (stereo unspecified), the Potency result in test [1] and in test [2] was “inactive” each time.
In the case of `C=C1C(=O)OC2/C=C(\COC(C)=O)CC/C=C(\C=O)CC(OC(=O)CC(C)C)C12` (stereo unspecified), the Potency is 1.26 µM (active) in test [1] and 1.12 µM (active) in test [2].
On the same counts, the results for `CCC(C)(O)C(O)C(=O)OCc1ccc(O[C@@H]2O[C@H](CO)[C@@H](O)[C@H](O)[C@H]2O)cc1` (stereo partly specified) are “inactive” and “inactive”.
The matching figures for `O=C(O)C(O[C@@H]1O[C@H](CO[C@@H]2O[C@H](CO)[C@@H](O)[C@H](O)[C@H]2O)[C@@H](O)[C@H](O)[C@H]1O)c1ccccc1` (stereo partly specified): “inactive” and “inactive”.
The matching figures for `CC1=C2C(=O)C=C(CO[C@@H]3O[C@H](CO)[C@@H](O)[C@H](O)[C@H]3O)[C@@H]2[C@H]2OC(=O)[C@H](C)[C@@H]2CC1`: “inactive” and “inactive”.
As for `C=CC(C)(O)CC[C@@H]1[C@@]2(C)CCCC(C)(C)C2CC[C@@]1(C)O` (stereo partly specified), the Potency in test [1] was 25.9 µM (active); in test [2] it was 20.6 µM (active).
Regarding `CC1(CO)CC[C@]2(C(=O)O[C@@H]3O[C@H](CO)[C@@H](O)[C@H](O)[C@H]3O)CC[C@]3(C)C(=CCC4[C@@]5(C)CC[C@H](O[C@@H]6O[C@H](C(=O)O)[C@@H](O)[C@H](O)[C@H]6O)C(C)(C)C5CC[C@]43C)C2C1` (stereo partly specified), the viability (% of control) in test [1] was 87.4% [at 9.25 µM]. The viability, % of control in test [2] was 104% [at 9.25 µM].
`C(#Cc1nc2ncccc2nc1OCCN1CCCC1)c1ccccc1`: the figures for the Potency in test [1] and in test [2] were 0.651 µM (active) and 1.03 µM (active), respectively.
As to `CC1OC(OC2C(C)OC(OC3C(O)C(CO)OC(O[C@H]4CC[C@@]5(C)C(CC[C@]6(C)C5CC=C5C7[C@@H](C)[C@H](C)CC[C@]7(C(=O)O)CC[C@]56C(=O)O)C4(C)C)C3O)C(O)C2O)C(O)C(O)C1O` (stereo partly specified), in test [1], the viability (% of control) was 75.5% [at 9.25 µM]. Moreover, the viability, % of control in test [2] was 78.3% [at 9.25 µM].
On to `O=C(O)CCc1cccc(O)c1O[C@@H]1O[C@H](CO)[C@@H](O)[C@H](O)[C@H]1O`, for which the Potency result in test [1] and in test [2] was “inactive” each time.
Regarding `CC1CC(O)C2(OC1=O)OC1C(O)C3C4CCC5CC(OC6OC(CO)C(O)C(O)C6OC6OC(C)C(O)C(O)C6O)CCC5(C)C4CCC3(C)C1C2C` (stereo unspecified), the Potency result in test [1] and in test [2] was “inactive” throughout.
Regarding `COc1ccc(Cl)cc1[C@@]1(F)C(=O)Nc2cc(C(F)(F)F)ccc21`, the Potency in test [1] was 9.2 µM (active); in test [2], 6.51 µM (active).
For `CC/C=C\CC1C(=O)C=CC1(CCCCC1CCC(=O)O1)OC(C)=O` (stereo unspecified), the Potency in test [1] is 12.8 µM (active); in test [2], 7.18 µM (active).
With `CC1CCC/C=C/C(=O)c2c(O)cc(O)cc2CC(=O)O1` (stereo unspecified), the Potency in test [1] was 3.66 µM (active); in test [2], 2.06 µM (active).
The matching figures for `CCOc1ncc(S(=O)(=O)N2CCN(CC)CC2)cc1-c1nc2c(CC)n(CCOC)nc2c(=O)[nH]1`: “inactive” and “inactive”.
On the same counts, the results for `Cc1nc(C#Cc2ccnc(Cl)c2)c(C)n1-c1ccc(OC(F)(F)F)cc1` are 20.6 µM (active) and 23.1 µM (active).
On the same counts, the results for `C=CC(C)(C)c1[nH]c2ccccc2c1C[C@@H]1NC(=O)[C@H](Cc2c[nH]c3ccccc23)NC1=O` are “inactive” and 0.252 µM (active).
Turning to `CCCC(Nc1nc(-c2ccc(NC(=O)NCC)c(OC)c2)ncc1C)c1cccnc1` (stereo unspecified), the Potency was 0.058 µM (active) in test [1] and 0.13 µM (active) in test [2].
The matching figures for `CC1(O)CCC2C(C(=O)O)=COC(OC3OC(CO)C(O)C(O)C3OC(=O)/C=C/c3ccc(O)cc3)C21` (stereo unspecified): “inactive” and “inactive”.
On the same counts, the results for `C=C1C(=O)O[C@@H]2/C=C(\CO)CC/C=C(/C=O)C[C@@H](O)[C@@H]12` are 3.66 µM (active) and 2.06 µM (active).
In the case of `C=C[C@H]1[C@H](O[C@@H]2O[C@H](CO)[C@@H](O)[C@H](O)[C@H]2O)OC=C(C(=O)OC)[C@H]1CC(=O)O`, the Potency entry in test [1] and in test [2] was “inactive” throughout.
Take `CC(=O)O[C@@H]1[C@@H](CO)O[C@@](CO)(O[C@H]2O[C@H](COC(=O)/C=C/c3ccccc3)[C@@H](O)[C@H](O)[C@H]2O)[C@H]1O`: the Potency result in test [1] and in test [2] was “inactive” throughout.
Turning to `COc1cc(O)cc(C)c1C(=O)O[C@H]1[C@@H](O)[C@@H](n2ccc(=O)[nH]c2=O)O[C@@H]1CO`, the Potency result in test [1] and in test [2] was “inactive” in each case.
